We go through 38 molecules from the supplement of paper PMC10503962.

The test concerns Trichuris muris adult worms. The test is described as follows: mean motility score (Paragon pixel variance) of adult worms (arbitrary units); higher = more motile worms, i.e. less anthelmintic effect; extreme values may be limits of the assay. The settings on record: 100 µM; 24 h. An outline of the steps:
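Films of 200 frames spaced 100 ms apart were taken on an automated phenotyping platform after worms had spent 24 h at 37°C and 5% CO2. Those worms were single adult Trichuris muris from infected NOD SCID mice, each in a 96-well plate well with 100 μL RPMI-1640 plus antibiotics and drug at 100 μM (1% v/v DMSO). Paragon pixel-variance analysis produced the motility score, averaged over replicate wells. Testing used three worms in three wells per drug across three separate occasions, with vehicle and positive controls.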
For the molecule `COc1c(C)c2c(c(O)c1C/C=C(\C)CCC(=O)O)C(=O)OC2` [mycophenolic acid], the mean motility score is 2100.
The value for `COc1ccc(-c2ccc3cc(C(=O)O)ccc3c2)cc1C12CC3CC(CC(C3)C1)C2` [adapalene] was 3410; that for `CCOC(=O)c1ncn2c1CN(C)C(=O)c1cc(F)ccc1-2` [flumazenil] was 3230.
In turn, `Cc1c(-c2ccccc2)oc2c(C(=O)OCCN3CCCCC3)cccc2c1=O` [flavoxate] came in with a mean motility score of 4070.
The value for `CNC(=O)c1ccccc1Sc1ccc2c(/C=C/c3ccccn3)n[nH]c2c1` [axitinib] was 2490.
The figure for `COc1cc(C(C)=O)ccc1OCCCN1CCC(c2noc3cc(F)ccc23)CC1` [iloperidone] is 1950.
The figure for `NS(=O)(=O)c1cc2c(cc1Cl)NC(CSCc1ccccc1)=NS2(=O)=O` [benzthiazide] is 3040; for `C=CC(N)CCC(=O)O` (stereo not drawn) [vigabatrin] it is 1690.
`COC(=O)c1ccccc1O` [methyl salicylate] gave a mean motility score of 3260.
On to `CNC[C@H](O)c1cccc(O)c1` [phenylephrine], for which the mean motility score was 3950.
`Nc1cc(-c2ccncc2)cnc1O` [inamrinone] displayed a mean motility score of 3880.
The figure for `CCOC(=O)n1ccn(C)c1=S` [carbimazole] is 1610; for `Oc1ncc(F)c(O)n1` [fluorouracil] it is 3090; for `CC1=C(C(=O)O)N2C(=O)[C@@H](NC(=O)[C@H](N)c3ccccc3)[C@H]2SC1` [cephalexin] it is 4830.
The figure for `CC12CC3CC(C)(C1)CC(N)(C3)C2.Cl` [memantine hydrochloride] is 2620; for `CCC(C)n1ncn(-c2ccc(N3CCN(c4ccc(OC[C@H]5CO[C@](Cn6cncn6)(c6ccc(Cl)cc6Cl)O5)cc4)CC3)cc2)c1=O` (stereo partly drawn) [itraconazole] it is 1700; for `Cc1ccc(S(=O)(=O)NC(=O)NN2CCCCCC2)cc1` [tolazamide] it is 4090.
In turn, `C[C@@H]1CN(c2c(F)c(N)c3c(=O)c(C(=O)O)cn(C4CC4)c3c2F)C[C@H](C)N1` [sparfloxacin] returned a mean motility score of 3980.
The value for `Cl.Nc1c2c(nc3ccccc13)CCCC2` [tacrine hydrochloride] was 2770; that for `CC[C@H](Nc1ncnc2[nH]cnc12)c1nc2cccc(F)c2c(=O)n1-c1ccccc1` [idelalisib] was 3590; that for `C[C@@H]1C[C@H]2[C@@H]3CCC4=CC(=O)C=C[C@]4(C)[C@@]3(F)[C@@H](O)C[C@]2(C)[C@H]1C(=O)CO` [desoximetasone] was 772.
`CCCCCCCCCCCCCCCCO` [cetyl alcohol]: the mean motility score was found to be 1880.
The molecule `C/C(=C\C(=O)OCCCCCCCCC(=O)O)C[C@@H]1OC[C@H](C[C@@H]2O[C@H]2[C@@H](C)[C@H](C)O)[C@@H](O)[C@H]1O` [mupirocin] displayed a mean motility score of 2520.
The figure for `CS(=O)(=O)Nc1ccc([N+](=O)[O-])cc1Oc1ccccc1` [nimesulide] is 1.33; for `CC(C)c1ccc2oc3nc(N)c(C(=O)O)cc3c(=O)c2c1` [amlexanox] it is 1570; for `Cl.O=C1CC2(CCCC2)CC(=O)N1CCCCN1CCN(c2ncccn2)CC1` [buspirone hydrochloride] it is 4250.
`COc1ccccc1N1CCN(CC(O)COc2cccc3ccccc23)CC1` (stereo not drawn) [naftopidil]: the mean motility score worked out at 3040.
Consider `Nc1ncnc2c1ncn2[C@@H]1O[C@H](COP(=O)(O)O)[C@@H](O)[C@H]1O` [adenosine phosphate], for which the mean motility score was determined as 4280.
The value for `CC/C(=C(/CC)c1ccc(O)cc1)c1ccc(O)cc1` [diethylstilbestrol] was 0.
The value for `Cc1ccccc1C(OCCN(C)C)c1ccccc1.Cl` (stereo not drawn) [orphenadrine hydrochloride] was 1810.
The value for `O=C(CCCN1CC=C(n2c(O)nc3ccccc32)CC1)c1ccc(F)cc1` [droperidol] was 2120; that for `Clc1ccc2c(c1)CCc1cccnc1C2=C1CCNCC1` [desloratadine] was 930; that for `N[C@@H](Cc1c[nH]c2ccc(O)cc12)C(=O)O` [oxitriptan] was 3310.
In the case of `CNCCCN1c2ccccc2CCc2ccccc21` [desipramine], the mean motility score was found to be 1090.
The value for `CCCCOc1cc(C(=O)NCCN(CC)CC)c2ccccc2n1` [dibucaine] was 2070; that for `CSc1ccc(C(=O)c2nc(O)[nH]c2C)cc1` [enoximone] was 1970; that for `CCN(CC)CCOC(=O)C1(C2CCCCC2)CCCCC1.Cl` [dicyclomine hydrochloride] was 4250.
In turn, `CCc1ccc(CCOc2ccc(CC3SC(=O)NC3=O)cc2)nc1` (stereo not drawn) [pioglitazone] showed a mean motility score of 0.
